# Screening data deposited in PubChem by National Center for Advancing Translational Sciences (NCATS).
# In the library only some 8.3% were active in any assay of this set; here they are far more common.
# FBPA Giardia inh: inhibitors of Giardia lamblia fructose-1,6-bisphosphate aldolase; purified Giardia FBPA; Potency, µM (series often up to 59.6 µM), usual class: inhibitors; 290,000 compounds, 0.71% hits; AID 2451; note: nearly all actives have a fitted effect of over 55% in size
# Target sequence (A8B2U2 whole entry, looked up): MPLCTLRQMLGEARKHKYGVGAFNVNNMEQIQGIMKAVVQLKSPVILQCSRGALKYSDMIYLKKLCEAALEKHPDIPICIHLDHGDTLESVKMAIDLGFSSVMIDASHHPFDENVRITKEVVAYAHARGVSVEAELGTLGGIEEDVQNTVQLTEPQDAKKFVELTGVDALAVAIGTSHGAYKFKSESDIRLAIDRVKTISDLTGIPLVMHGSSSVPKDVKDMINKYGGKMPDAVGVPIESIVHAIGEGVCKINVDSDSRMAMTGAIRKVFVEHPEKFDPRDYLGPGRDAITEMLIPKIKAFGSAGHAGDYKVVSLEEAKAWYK
#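 40 nM FBPA preincubated 10 min at RT with compound (up to 57.5 uM final), then substrate plus GAPDH/TPI/NAD/arsenate coupling and diaphorase/resazurin added. Fluorescence read after 20 min at RT, 525/598 nm.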
# FMDV antiviral: foot and mouth disease virus antiviral activity; AID 1159524; Potency, µM (highest dose often 57.9 µM), hits mostly inhibitors; FMDV antiviral cell-based qHTS; 410,000 compounds, 1.2% hits; calls by dose curve; tested in HEK293T cells; note: read-out not given here; nearly all actives have a fitted effect of over 45% in size
# LASV entry inh: inhibitors of Lassa virus binding or cell entry. Lassa virus pseudotype entry inhibition, cell reporter. Potency, µM (highest dose often 37.9 µM), usual class: inhibitors. 300,000 compounds, 1.2% hits. AID 540256; calls by dose curve; tested in HEK293 cells; note: nearly all actives have a fitted effect of over 50% in size
# HCV inhibitor: inhibitors of hepatitis C virus infection | Potency, µM (highest dose often 41.8 µM), most hits filed as inhibitors | AID 651820 | Huh7.5.1 HCVcc-Cre infection, luciferase reporter, 44 h | 340,000 compounds, 3.4% hits
#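 Cells (1,000/well) were plated 4 h before compound, then infected with HCVcc-Cre virus (~0.5 moi). After 44 h further culture, infection was read as luciferase luminescence following a 15 min substrate incubation at room temperature.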
# Marburg entry inh: inhibitors of Marburg virus binding or cell entry. Potency, µM (titrated, usually from 37.8 µM), usual class: inhibitors. Marburg virus pseudotyped entry inhibition, cell reporter. 300,000 compounds, 1.8% hits; calls by dose curve; tested in HEK293 cells
# HCMV antiviral: human cytomegalovirus inhibition. HFF cells, HCMV-luciferase reporter, 72 h; active compounds read low. activity change, negative = inhibition, % at 57.5 µM. 410,000 compounds, 4.5% hits. AID 1259415; in the data active = activity change below about -60%; inconclusive = no clear call, values can overlap the other calls; inactive = above about -39%
#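 HFF cells seeded 16 h at 37C, treated with compounds, infected with luciferase-reporter HCMV at MOI 1 PFU/cell; luciferase read at 72 h post infection, normalized to buffer-only and Salinomycin controls.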
# Numbers stand for hits; - = inactive; ? = inconclusive; . = not tested or not shown; ! = a repeat was not active; [ ] = dose if it differs, or a comment. Unless noted, calls come from the whole dose curve; as a rule, active = well fitted curve in the direction sought with a large enough effect; inconclusive = small, poorly fitted or top-dose-only effect, or another doubt; inactive = no such curve, though single readings can be large; an effect the other way counts as inactive or inconclusive.
SMILES,FBPA Giardia inh,FMDV antiviral,LASV entry inh,HCV inhibitor,Marburg entry inh,HCMV antiviral
CCc1cccc2c1Sc1ccccc1CC2N1CCNCC1 (centres undefined),.,?,.,?,.,-98
CN(C)C(=O)c1ccc(NC(=O)COc2cccc3c2OC(C)(C)C3)cc1,.,-,-,?,-,-101
Fc1ccc(NC(=S)NCCc2ccccc2)c(F)c1F,-,.,-,?,-,-74.3
COC(=O)C1=C(c2ccc(-c3ccccc3)c(F)c2)C[C@@H]2CC[C@H]1N2C(=O)NCCOc1ccccc1Cl,.,?,.,14.1µM,.,-
O=[N+]([O-])c1c(Nc2ccccn2)cc(Cl)c2nonc12,0.45µM,13µM,?,?,-,-105
CC1(Cc2ccc(Cl)cc2)C(=O)Nc2ccc(-c3ccc(F)c(Cl)c3)cc21 (centres undefined),.,-,.,.,.,-
Nc1nc2c(ncn2COC(CO)CO)c(=O)[nH]1,-,-,-,-[8.37 µM],?,-81
CC1(Cc2ccc(F)cc2)C(=O)Nc2ccc(-c3cccnc3)cc21 (centres undefined),.,-,.,.,.,-64.3
CC(=O)Nc1cccc(OCCCNC(=O)c2ccc(C(C)(C)C)cc2)c1,-,-,.,10µM,.,-
Cc1cc(C(=O)Nc2cnn(C(C)(C)C(=O)NCc3ccco3)c2)c(C)o1,.,.,.,.,.,-
CCOC(=O)c1c(C)n(C)c2cc(CN(C)C)c(O)c(S(=O)(=O)c3ccccc3)c12,-,-,-,-,-,-69
O=C(CCNC(=O)C1CCN(S(=O)(=O)c2ccccc2)CC1)NCc1ccc(Cl)cc1,.,-,.,-,.,-
O=c1cc(O)cc(/C=C/c2ccc(O)c(O)c2)o1,-,.,?,.,?,.
CCOC(=O)CNC(=O)Nc1cc(C(=O)NCc2ccc(C(C)C)cc2)ccc1N1CCCC1,.,-,-,.,.,-
Cn1c(=O)c2c3c(sc2n2c(SCC(N)=O)nnc12)C[C@H](C(C)(C)C)CC3,.,.,.,.,-,.
Cc1cccc(-c2nc(C#N)c(N3CCCCCC3)o2)c1,-,.,-,25.1µM,-,-
CCOC(=O)CN1C(=O)[C@]2(OC[C@@H]3Cc4ccccc4[C@H]3C=C2C)c2ccccc21,.,.,.,.,-,.
COc1cc(C2c3c([nH]c(=O)[nH]c3=O)Nc3ccc4ccccc4c32)cc(OC)c1OC (centres undefined),-,-,?,-,-,-
CCOC(=O)c1ccc(CC2S/C(=C(\C#N)C(C)=O)NC2=O)cc1 (centres undefined),-,-,?,-,?,-
CCOC(=O)c1cc(-c2ccccc2)n(CC(=O)N(C)c2ccc(OC)cc2)c1C,.,-,?,.,.,-
COc1ccc(-c2cc(C(=O)Nc3cc(C)n(Cc4ccc(Cl)cc4)n3)no2)cc1OC,-,3.55µM,?,?,?,?
CCc1ccccc1NC(=O)CSc1nc2n[nH]c(C)c2c(=N)n1-c1cccc(OC)c1,-,?,-,?,?,-
CCc1ccccc1NC(=O)CN1CCN(C(=O)CNC(=O)Cc2cccc3ccccc23)CC1,.,?,.,11µM,.,-
Cc1c(/C=N/NC(=O)c2ccc(O)cc2)c2ccccn2c1C(=O)c1ccc(F)cc1,-,?,11µM,?,?,-
COC(=O)Cc1ccc(NC(=O)c2ccc(C(C)(C)C)cc2)cc1,-,10µM,6.51µM,2.51µM,?,-92.8
SMILES,FBPA Giardia inh,FMDV antiviral,LASV entry inh,HCV inhibitor,Marburg entry inh,HCMV antiviral
Cc1cc(C)c[n+](-c2nc3ccccc3nc2[N-]S(=O)(=O)c2ccc(Cl)cc2)c1,-,-,-,-,-,-
S=C(NCCSCc1ccc(Cl)cc1)Nc1ccccc1,-,-,?,-,-,-68.0
O=C1CC[C@@H](S(=O)(=O)c2ccccc2)[C@H](c2ccccc2)N1Cc1ccccc1,.,.,.,.,.,-
CC(C)C[C@@H](CC(=O)N[C@@H](CCC(=O)O)CC(=O)O)NC(=O)[C@@H]1CCCC[C@H]1NC(=O)C[C@@H](NC(=O)C[C@H](CO)NC(=O)[C@@H]1CNCC[C@H]1N)C(C)C,-,.,.,.,.,.
COC(=O)C1=C(c2ccc3ccccc3c2)C[C@@H]2CC[C@H]1N2C,.,-,.,-,.,-
COc1ccc(S(=O)(=O)N2CCN(C(=O)c3cc(-c4ccc(Br)cc4)n[nH]3)CC2)cc1OC,-,?,10µM,?,?,-72!
Cc1nnc(SCC2=C(C(=O)O)N3C(=O)C(NC(=O)COc4ccccc4)C3SC2)s1 (centres undefined),.,-,-,-,-,-
CCOC(=O)c1c(-c2ccccc2)oc2cc(CN(C)C)c(O)c(CN(C)C)c12,.,-,?,10µM,?,-106
Cc1ccccc1OCCCCn1c(CO)nc2ccccc21,-,?,?,11µM,?,-94
COc1cc(OC)cc(C(=O)Nc2ccc(-c3nc4cc(C(C)C)ccc4o3)cc2)c1,.,-,-,.,.,?
CN1CCN(C2Cc3cc(F)ccc3Sc3ccc(Cl)cc32)CC1 (centres undefined),.,?,.,-,.,-
CCC(=O)Oc1cc(C(C)(C)C)cc2cc(-c3nc(-c4ccc(OC)cc4OC)no3)c(=O)oc12,.,?,-,.,.,-
CCOc1ccc(C(=O)c2cn(Cc3ccc(Cl)cc3)c3cc(OC)c(OC)cc3c2=O)cc1,.,?,-,.,?,-
COc1ccccc1NS(=O)(=O)c1cc(NC(=O)c2cccs2)ccc1N1CCCC1,-,-,12µM,?,?,?
N#CC(C#N)=C1c2cc(S(N)(=O)=O)ccc2-c2ccc(S(N)(=O)=O)cc21,?,25µM,.,-,.,-
COc1ccccc1NS(=O)(=O)c1cc(NC(=O)C(C)C)ccc1N1CCCCC1,-,-,?,?,0.79µM,-
Cc1[nH]c(N=Nc2ccccc2)nc1N=Nc1ccccc1,-,-,?,13µM,?,-
CC(C)=CCCC1(C)C=Cc2c(c(C)cc3c2[nH]c2cc(O)ccc23)O1 (centres undefined),-,-,.,-,.,-104.4
CCOc1ccc(CN(C)C(=O)[C@H](Cc2ccccc2)NC(=O)OCc2ccccc2)cc1OC,-,20µM,8.91µM,?,4.47µM,-
CCn1cc(CNC(=O)c2cc(COc3ccc(F)cc3Cl)on2)cn1,-,-,?,?,15µM,?
Cc1nn(-c2ccccc2)c(Cl)c1C1C(C#N)=C(N)Oc2n[nH]c(C)c21 (centres undefined),-,-,-,-,-,-103
O=C(CCl)N(c1ccccc1)C1CCS(=O)(=O)C1 (centres undefined),-,?,?,22µM,?,-103
Cc1cccc(C)c1NC(=O)CN1CCN(C(=O)CNC(=O)c2ccc(-c3ccccc3)cc2)CC1,.,-,.,.,.,?
COc1cc(NC(=O)COc2cc(O)c3c(c2)OC(C)(C)CC3=O)cc(OC)c1OC,-,4µM,.,0.32µM,.,-
CCCNC(=S)Nc1ccc(CC(=O)OC)cc1,-,-,-,-,-,-
CCc1cccc(CC)c1N(COC)C(=O)Cn1c(C)nc2ccccc21,.,10µM,-,.,.,-65
Cc1c(NC(=S)N/N=C/C=C/c2ccccc2)c(=O)n(-c2ccccc2)n1C,-,-,-,-,-,-
COc1ccccc1N1CCN(C(=O)c2ccc3[nH]c4c(c3c2)CC(C)CC4)CC1 (centres undefined),-,?,?,11µM,?,-
CCOC(=O)C1=CCN(S(=O)(=O)c2ccc(F)cc2)C1c1cccc(Cl)c1 (centres undefined),.,-,.,.,.,-
CCc1ccccc1-n1c(SCC(=O)Nc2ccc(C)cc2)nc2n[nH]c(C)c2c1=N,.,?,?,.,.,-69
